PubChem BioAssay (Tox21)
Several values for one entry are separate records, joined by “and”; a condition that tells them apart may be missing. Equal entries are not always repeated. Results filed as inconclusive are left out. Where a structure was tested more than once in an assay, its records may differ in their call. Activity calls are given as the source filed them. Unless noted, the call rests on the fitted dose curve; in most records, active means well fitted curve in the direction sought with a large enough effect in the repeat runs; inconclusive means weak or mixed curves; inactive means no such curve, though single readings can be large; an effect the other way counts as inactive or inconclusive.

Legend:
[1] = qHTS assay to identify small molecule antagonists of the thyroid receptor (TR) signaling pathway (AID 743065); further: series mostly up to about 70 µM; nearly all actives have a fitted effect of over 55% in size
Summary of the method: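 GH3.TRE-Luc rat pituitary cells carrying two TR response elements driving luciferase were plated for 4 h, given compound plus 1 nM T3 (final), and incubated 23.5 h at 37 C. ONE-Glo luminescence measured reporter inhibition; CellTiter-Fluor fluorescence tracked cytotoxicity.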

[2] = test system: thyroid hormone receptor (rat, GH3 cells); assay: qHTS assay to identify small molecule agonists of the thyroid receptor (TR) signaling pathway (AID 743066; calls by dose curve)
[3] = target: Estrogen receptor (Homo sapiens) (UniProt P03372); assay: qHTS assay to identify small molecule antagonists of the estrogen receptor alpha (ER-alpha) signaling pathway (AID 743069; active means well fitted curve in the direction sought with a large enough effect in the signal ratio in the repeat runs, not every such curve was filed as active; the % refers to the signal ratio)
Summary of the method: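 A 17beta-estradiol challenge was applied right after compound transfer to ER-alpha-UAS-bla HEK293 cells previously kept in charcoal-stripped serum. Plates stood 18 hr at 37C and 5% CO2; fluorescence was read following 2 hr FRET substrate loading at room temperature.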

[4] = qHTS assay to identify small molecule antagonists of the estrogen receptor alpha (ER-alpha) signaling pathway - cell viability counter screen (AID 743074; calls by dose curve;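 further: HEK293 cells carrying ER-alpha-UAS-bla reporter stimulated with 17beta-estradiol; nearly all actives have a fitted effect of over 45% in size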)
[5] = target: Estrogen receptor (Homo sapiens) (UniProt P03372); assay: qHTS assay to identify small molecule agonists of the estrogen receptor alpha (ER-alpha) signaling pathway (AID 743075; calls by dose curve;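 further: HEK293 GripTite cells with ER-alpha and UAS-driven beta-lactamase reporter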)
[6] = target: Estrogen receptor (Homo sapiens) (UniProt P03372); assay: qHTS assay to identify small molecule agonists of the estrogen receptor alpha (ER-alpha) signaling pathway using the BG1 cell line (AID 743079); further: nearly all actives have a fitted effect of over 20% in size
[7] = qHTS assay to identify small molecule antagonists of the estrogen receptor alpha (ER-alpha) signaling pathway using the BG1 cell line - cell viability counter screen (AID 743081);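 further: compound given together with 17beta-estradiol as the ER stimulus; series mostly up to about 70 µM; nearly all actives have a fitted effect of over 45% in size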
Aromatase (Homo sapiens) = Aromatase (Homo sapiens) (UniProt P11511); assay: qHTS assay to identify aromatase inhibitors (AID 743083); further: nearly all actives have a fitted effect of over 55% in size; further: potency means the concentration at half of the fitted maximal effect
[8] = qHTS assay to identify aromatase inhibitors - cell viability counter screen (AID 743084);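 further: cells stimulated with testosterone during compound exposure; nearly all actives have a fitted effect of over 55% in size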; further: potency means the concentration at half of the fitted maximal effect
[9] = qHTS assay to identify small molecule that activate the aryl hydrocarbon receptor (AhR) signaling pathway - cell viability counter screen (AID 743086);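 further: HepG2 liver cells carrying the AhR DRE luciferase reporter; series mostly up to about 70 µM; nearly all actives have a fitted effect of over 45% in size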
Summary of the method: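 HepG2-AhR-luc (HG2L7.5c1) cells, 4000/well, were preincubated 5 h at 37C, exposed to compound in qHTS format for 24 hr at 37C, then given CellTiter-Fluor for 30 min; viability was read as fluorescence in the reporter wells.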

[10] = target: Peroxisome proliferator-activated receptor gamma (Homo sapiens) (UniProt P37231); assay: qHTS assay to identify small molecule antagonists of the peroxisome proliferator-activated receptor gamma (PPARg) signaling pathway (AID 743191; calls by dose curve; further: series mostly up to about 63 µM; nearly all actives have a fitted effect of over 30% in size)
Summary of the method: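 GeneBLAzer PPARg UAS-bla HEK293H cells carrying a UAS-driven beta-lactamase reporter were plated at 3000 cells/well, preincubated 5 h at 37C, then given compound for 17 h at 37C; LiveBLAzer B/G FRET substrate was read after 1 h at room temperature.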

[11] = qHTS assay to identify small molecule antagonists of the peroxisome proliferator-activated receptor gamma (PPARg) signaling pathway - cell viability counter screen (AID 743194); further: nearly all actives have a fitted effect of over 55% in size
Summary of the method: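 PPARg-UAS-bla HEK293H cells were plated, rested 5 h at 37 C, then treated with compounds plus rosiglitazone (50 nM final) for 17 h at 37 C; viability was then read by CellTiter-Glo luminescence after 30 min at room temperature.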

[12] = qHTS assay for small molecule agonists of the antioxidant response element (ARE) signaling pathway (AID 743202; active means well fitted activation curve with a large enough effect in the signal ratio in the repeat runs, not every such curve was filed as active; the % refers to the signal ratio)
Summary of the method: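 Following a 16 h, 37 C exposure of reporter HepG2 cells (ARE-driven beta-lactamase, 2,000 cells/well) to compounds, FRET substrate was applied for 2 h at room temperature and fluorescence intensity recorded.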

[13] = qHTS assay for small molecule agonists of the antioxidant response element (ARE) signaling pathway - cell viability counter screen (AID 743203; calls by dose curve; further: nearly all actives have a fitted effect of over 55% in size; further: potency means the concentration at half of the fitted maximal effect)
Summary of the method: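 ATP content via CellTiter-Glo luminescence served as the viability measure. Cells: ARE-bla HepG2, 2,000 per well. Exposure: 16 hrs, 37C/5% CO2.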

[14] = qHTS assay to identify small molecule antagonists of the thyroid receptor (TR) signaling pathway - cell viability counter screen (AID 743064); further: nearly all actives have a fitted effect of over 50% in size; further: potency means the concentration at half of the fitted maximal effect
Summary of the method: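 GH3.TRE-Luc rat pituitary cells dosed after 4 hr plating, co-stimulated with T3 at 1 nM final, incubated 23.5 h at 37 C. Viability measured in the same wells by CellTiter-Fluor fluorescence after 30 min further at 37 C.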

[15] = target: Aryl hydrocarbon receptor (Homo sapiens) (UniProt P35869); assay: qHTS assay to identify small molecule that activate the aryl hydrocarbon receptor (AhR) signaling pathway (AID 743085);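 further: HG2L7.5c1 human HepG2 liver cells with stably integrated DRE-driven firefly reporter; series mostly up to about 70 µM; nearly all actives have a fitted effect of over 15% in size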
Summary of the method: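 HepG2 cells stably carrying a 20-DRE firefly luciferase reporter (HG2L7.5c1) treated with compound for 24 hr at 37C. Luciferase read by ONE-Glo luminescence, with CellTiter-Fluor viability read first.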

[16] = qHTS assay for small molecule activators of the heat shock response signaling pathway - cell viability counter screen (AID 743209); further: nearly all actives have a fitted effect of over 50% in size
Summary of the method: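 Compounds dissolved in DMSO were added to overnight-plated HSE-bla HeLa cells and left 5 h at 37 C. Cell viability was quantified by luminescence using CellTiter-Glo.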

[17] = qHTS assay for small molecule activators of the heat shock response signaling pathway (AID 743210; active means well fitted activation curve with a large enough effect in the signal ratio in the repeat runs, with a control signal flat, not every such curve was filed as active; the % refers to the signal ratio; further: series mostly up to about 63 µM)
Summary of the method: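 Heat shock element–beta-lactamase HeLa reporter cells; qHTS with compounds for 5 h at 37 C; detection by FRET substrate fluorescence after 2.5 h at RT.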

[18] = target: Peroxisome proliferator-activated receptor gamma (Homo sapiens) (UniProt P37231); assay: qHTS assay to identify small molecule agonists of the peroxisome proliferator-activated receptor gamma (PPARg) signaling pathway (AID 743094; active means well fitted activation curve with a large enough effect in the signal ratio in the repeat runs, not every such curve was filed as active; the % refers to the signal ratio)
Summary of the method: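 Agonism was assessed in a beta-lactamase reporter system, HEK293H cells with a stably integrated UAS-bla construct under PPARg control; the 17 h treatment at 37C preceded a 1 h room-temperature FRET substrate read.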

[19] = qHTS assay to identify small molecule antagonists of the estrogen receptor alpha (ER-alpha) signaling pathway using the BG1 cell line (AID 743080; calls by dose curve;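 further: BG1 cells stimulated with 17beta-estradiol alongside compound; series mostly up to about 70 µM; nearly all actives have a fitted effect of over 25% in size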)
Summary of the method: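 Readout is ONE-Glo luminescence, taken 30 min at room temperature after reagent addition, preceded by a CellTiter-Fluor viability read; BG1-Luc-4E2 cells had received compound and 17beta-estradiol for 21.5 h at 37 C.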

Measured: Potency

Chain of Peroxisome proliferator-activated receptor gamma (Homo sapiens) (P37231 whole entry, looked up): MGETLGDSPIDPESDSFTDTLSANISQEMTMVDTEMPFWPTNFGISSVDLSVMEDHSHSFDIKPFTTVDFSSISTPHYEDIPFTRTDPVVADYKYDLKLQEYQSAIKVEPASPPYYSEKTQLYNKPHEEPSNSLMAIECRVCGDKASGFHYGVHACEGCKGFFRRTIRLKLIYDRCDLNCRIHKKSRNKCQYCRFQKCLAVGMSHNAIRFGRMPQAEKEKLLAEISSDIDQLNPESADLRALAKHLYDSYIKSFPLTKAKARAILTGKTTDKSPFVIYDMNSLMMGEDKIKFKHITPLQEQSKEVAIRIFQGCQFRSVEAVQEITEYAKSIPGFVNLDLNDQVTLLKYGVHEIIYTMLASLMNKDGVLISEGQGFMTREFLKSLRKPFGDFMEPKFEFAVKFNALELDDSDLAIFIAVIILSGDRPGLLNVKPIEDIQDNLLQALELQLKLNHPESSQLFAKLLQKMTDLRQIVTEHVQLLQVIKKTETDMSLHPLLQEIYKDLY
Chain of Estrogen receptor (Homo sapiens) (P03372 whole entry, looked up): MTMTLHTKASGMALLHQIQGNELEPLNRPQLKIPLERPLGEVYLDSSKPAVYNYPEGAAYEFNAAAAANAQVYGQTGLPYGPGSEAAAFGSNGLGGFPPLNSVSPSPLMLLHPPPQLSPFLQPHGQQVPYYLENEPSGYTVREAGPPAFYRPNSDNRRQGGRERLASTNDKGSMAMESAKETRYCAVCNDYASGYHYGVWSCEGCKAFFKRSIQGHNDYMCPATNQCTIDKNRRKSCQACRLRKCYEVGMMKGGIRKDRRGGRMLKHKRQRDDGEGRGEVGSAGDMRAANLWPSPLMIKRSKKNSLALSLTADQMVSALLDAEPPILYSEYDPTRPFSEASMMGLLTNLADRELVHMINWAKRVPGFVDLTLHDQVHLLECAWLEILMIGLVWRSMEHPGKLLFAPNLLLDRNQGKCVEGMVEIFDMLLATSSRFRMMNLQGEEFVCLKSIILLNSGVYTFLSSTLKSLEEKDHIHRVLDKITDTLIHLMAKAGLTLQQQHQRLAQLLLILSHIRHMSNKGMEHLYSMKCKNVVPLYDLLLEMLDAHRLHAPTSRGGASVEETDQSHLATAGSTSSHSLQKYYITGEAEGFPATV
Chain of Aryl hydrocarbon receptor (Homo sapiens) (P35869 whole entry, looked up): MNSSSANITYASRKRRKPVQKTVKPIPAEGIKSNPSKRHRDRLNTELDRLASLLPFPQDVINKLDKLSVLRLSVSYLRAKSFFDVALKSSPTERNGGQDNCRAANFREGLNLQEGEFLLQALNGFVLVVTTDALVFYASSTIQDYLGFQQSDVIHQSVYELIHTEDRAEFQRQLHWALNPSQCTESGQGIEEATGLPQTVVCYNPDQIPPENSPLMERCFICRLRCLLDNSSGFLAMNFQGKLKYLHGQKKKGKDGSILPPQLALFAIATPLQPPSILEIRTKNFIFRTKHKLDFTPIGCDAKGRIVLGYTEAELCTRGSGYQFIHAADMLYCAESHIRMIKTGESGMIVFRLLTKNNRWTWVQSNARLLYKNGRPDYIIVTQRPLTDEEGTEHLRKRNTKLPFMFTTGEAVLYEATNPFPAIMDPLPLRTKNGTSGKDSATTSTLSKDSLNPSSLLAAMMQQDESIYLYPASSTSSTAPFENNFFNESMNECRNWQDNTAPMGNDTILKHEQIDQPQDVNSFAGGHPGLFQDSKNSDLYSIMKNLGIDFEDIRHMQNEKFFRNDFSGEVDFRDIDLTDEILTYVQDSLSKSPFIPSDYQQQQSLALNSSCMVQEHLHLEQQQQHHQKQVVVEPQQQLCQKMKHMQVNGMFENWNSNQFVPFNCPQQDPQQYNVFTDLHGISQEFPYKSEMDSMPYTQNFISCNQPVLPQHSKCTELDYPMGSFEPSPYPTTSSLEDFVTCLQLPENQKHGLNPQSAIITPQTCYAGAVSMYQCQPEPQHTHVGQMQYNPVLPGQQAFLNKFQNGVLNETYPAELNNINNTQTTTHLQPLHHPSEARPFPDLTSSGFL
Chain of Aromatase (Homo sapiens) (P11511 whole entry, looked up): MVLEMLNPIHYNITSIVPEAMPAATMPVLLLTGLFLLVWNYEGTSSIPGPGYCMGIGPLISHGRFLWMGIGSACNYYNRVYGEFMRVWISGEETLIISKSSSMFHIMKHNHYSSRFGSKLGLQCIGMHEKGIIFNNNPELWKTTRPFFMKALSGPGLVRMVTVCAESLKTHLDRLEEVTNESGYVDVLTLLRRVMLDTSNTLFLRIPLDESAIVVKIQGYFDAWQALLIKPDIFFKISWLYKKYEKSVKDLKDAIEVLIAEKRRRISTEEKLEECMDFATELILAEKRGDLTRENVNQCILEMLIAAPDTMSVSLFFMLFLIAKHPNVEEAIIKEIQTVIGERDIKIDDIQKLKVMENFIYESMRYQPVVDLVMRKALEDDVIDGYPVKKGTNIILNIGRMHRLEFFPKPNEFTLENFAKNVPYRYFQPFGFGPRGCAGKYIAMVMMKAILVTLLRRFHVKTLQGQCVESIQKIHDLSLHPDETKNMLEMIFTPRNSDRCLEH

COc1ccc(C)cc1N
not listed: [14] | [15] | [16] | [17] | [18] | [19]
inactive: all other assays above

CC(=O)OC1CC(C)OC(C)O1 (stereo unspecified)
not listed: [3] | [5] | [6] | [12] | [16] | [17] | [18] | [19]
inactive: all other assays above

NCCNCCN
not listed: [3] | [5] | [6] | [12] | [18] | [19]
inactive: all other assays above

CC(C)(C#N)c1cc(Cn2cncn2)cc(C(C)(C)C#N)c1
inactive: [4] | [7] | [8] | [15] | [9] | [18] | [10] | [11] | [13]

CCCCCCCCCCCCCCCC(=O)OC(C)C
inactive: [14] | [1] | [2] | [4] | [7] | [9] | [11] | [12] | [13]

COCCOC(=O)c1ccccc1C(=O)OCCOC
not listed: [3] | [5] | [6] | [12] | [17] | [18] | [19]
inactive: all other assays above

CN(C)CCOC(=O)COc1ccc(Cl)cc1
not listed: [3] | [5] | [6] | [12] | [15] | [19]
inactive: all other assays above

CN/C(=C\[N+](=O)[O-])NCCSCc1csc(CN(C)C)n1
not listed: [3] | [5] | [6] | [12] | [15] | [16] | [19]
inactive: all other assays above

Cc1ccc(C(C)C)c(O)c1
inactive and 61.1 µM (active): [8]
active: [14] 61.1 µM
61.1 µM (active) and inactive: [13]
inactive and 54.5 µM (active): Aromatase (Homo sapiens)
not listed: [1] | [12] | [18] | [19]
inactive: all other assays above

CN1C(=O)CC[C@H]1c1cccnc1
not listed: [1] | [2] | [3] | [5] | [6] | [12] | [17] | [19]
inactive: all other assays above

C[C@]12CCC(=O)C=C1CC[C@@H]1[C@@H]2[C@@H](O)C[C@@]2(C)[C@H]1CC[C@]2(O)C(=O)CO
not listed: [3] | [5] | [6] | [12] | [18] | [19]
inactive: all other assays above

CC(CCl)OP(=O)(OC(C)CCl)OC(C)CCl (stereo unspecified)
not listed: [1] | [2] | [14] | [19]
inactive: all other assays above

CC(C)CC(=O)CC(C)CC(C)C (stereo unspecified)
not listed: [3] | [5] | [6] | [12] | [15] | [19]
inactive: all other assays above

N[C@H](Cc1c[nH]c2ccccc12)C(=O)O
not listed: [3] | [5] | [6] | [12] | [15] | [18] | [19]
inactive: all other assays above

CC(C)CCCCCCCOC(=O)CCCCC(=O)OCCCCCCCC(C)C
not listed: [3] | [5] | [6] | [11] | [12] | [17] | [18] | [19]
inactive: all other assays above

C=CCc1ccc(OC)c(OC)c1
not listed: [3] | [5] | [6] | [10] | [12] | [18] | [19]
inactive: all other assays above

COC(=O)CCCC(=O)OC
inactive: [14] | [1] | [2] | [4] | [7] | [9] | [11] | [13] | [16] | [17]

CN(C)c1ccc(Cc2ccc(N(C)C)cc2)cc1
not listed: [3] | [5] | [6] | [12] | [15] | [16] | [17] | [19]
inactive: all other assays above

CCOC(=O)c1ccc(N)cc1
not listed: [3] | [5] | [6] | [12] | [15] | [17] | [18] | [19]
inactive: all other assays above

CCCCCCCCCCN
not listed: [3] | [4] | [5] | [6] | [10] | [12] | [18] | [19]
inactive: all other assays above

CC(C)OP(=O)(CP(=O)(OC(C)C)OC(C)C)OC(C)C
not listed: [3] | [14] | [18]
inactive: all other assays above

CCOC(=O)n1ccn(C)c1=S
not listed: [1] | [2] | [14] | [16]
inactive: all other assays above
